Data taken from PubChem BioAssay.
Activity calls are given as the source filed them. Unless noted, the rule behind the calls is not given here.

What was measured:
[1] = test system: Wnt5a (protein binding on small-molecule microarray); test: small molecules binding Wnt5a protein – biophysical, small-molecule microarray, 635/667 nm fluorescence, primary screen (AID 1142); details: 635 nm fluorescence, higher = more signal;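 note: fluorescence read at 667 nm with signal to noise per printed feature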
[2] = ATP-based viability of Huh7 replicon cells – cell-based, CellTiter-Glo luminescence, basal, 48 h, cytotoxicity control for HCV replication inhibitor project, primary screen (AID 1143); details: higher = more signal, called active from +8 up or from −8 down;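 note: Huh7 hepatoma cells carrying a hepatitis C replication reporter with no stimulus; test concentration not given here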
[3] = Pseudomonas biofilm growth suppression – PAO1 strain, BacTiter-Glo luminescence, LB-PBS, primary screen (AID 1144); details: P. aeruginosa PAO1 biofilm, 12 h, higher = more signal
[4] = basal CRE-LacZ reporter activity in PC12 – cell-based, unstimulated, primary screen (AID 1145); details: no forskolin, luminescence, 4.5 h, higher = more signal, called active from +8 up or from −8 down
[5] = forskolin-driven CRE-LacZ activity in PC12 – cell-based, CRE-LacZ reporter, forskolin-stimulated, primary screen (AID 1146); details: luminescence, 4.5 h, higher = more signal, called active from +8 up or from −8 down;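 note: PC12 cells with 6xCRE LacZ reporter stimulated by forskolin 10 µM; beta-galactosidase reporter signal reflecting CREB driven transcription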
[6] = biological target: Streptavidin (Streptomyces avidinii) (UniProt P22629); test: compounds binding control protein streptavidin – biophysical, small-molecule microarray, 635/667 nm fluorescence, artefact control for SMM compound annotation, primary screen (AID 1147); details: higher = more signal;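 note: signal reflects streptavidin binding to arrayed compounds as a control protein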
Sequence of Streptavidin (Streptomyces avidinii) (P22629 whole entry, looked up): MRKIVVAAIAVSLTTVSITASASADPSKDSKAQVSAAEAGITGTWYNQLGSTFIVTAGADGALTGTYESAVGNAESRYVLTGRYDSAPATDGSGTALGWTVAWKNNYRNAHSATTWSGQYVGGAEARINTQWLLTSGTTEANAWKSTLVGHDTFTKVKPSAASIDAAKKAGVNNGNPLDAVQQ

[7] = probe aInhba binding on compound microarray – biochemical, small-molecule microarray, 635/667 nm fluorescence, primary screen (AID 1148); details: higher = more signal;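 note: score merges 667nm spot fluorescence with signal-to-noise for antibody binding to printed compounds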
[8] = biological target: Torsin-1A (Homo sapiens) (UniProt O14656); test: TOR1A wild-type binding on microarray – cell lysate, small-molecule microarray, lysate, 635/667 nm, primary screen (AID 1149); details: COS7 hTOR1A-WT lysate, 635 nm fluorescence, higher = more signal
Sequence of Torsin-1A (Homo sapiens) (O14656 whole entry, looked up): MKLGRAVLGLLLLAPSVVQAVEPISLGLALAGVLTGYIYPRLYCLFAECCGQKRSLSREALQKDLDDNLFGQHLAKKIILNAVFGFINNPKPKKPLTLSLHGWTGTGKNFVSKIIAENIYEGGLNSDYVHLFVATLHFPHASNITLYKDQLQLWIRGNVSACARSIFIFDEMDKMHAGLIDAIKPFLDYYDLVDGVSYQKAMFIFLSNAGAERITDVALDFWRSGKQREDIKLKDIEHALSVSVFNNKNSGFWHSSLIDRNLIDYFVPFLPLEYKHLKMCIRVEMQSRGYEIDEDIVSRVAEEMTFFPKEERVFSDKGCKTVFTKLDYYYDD

[9] = biological target: Torsin-1A (Homo sapiens) (UniProt O14656); test: torsin A mutant lysate binding on microarrays – cell lysate, small-molecule microarray, COS7 lysate, 635/667 nm fluorescence, primary screen (AID 1150); details: COS7 hTOR1A mutant lysate, 635 nm fluorescence, higher = more signal;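 note: score pools 667 nm emission and signal to noise measuring lysate protein binding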
[10] = test system: Sonic hedgehog protein (Shh); test: Sonic hedgehog microarray binding compounds – biochemical, small-molecule microarray, 635/667 nm fluorescence, primary screen (AID 1151); details: 635 nm fluorescence, higher = more signal;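 note: Shh protein binding to compounds spotted on small-molecule microarray slides; score combines spot fluorescence intensity with signal-to-noise across triplicate slides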
[11] = optical density shifts of acrAB sulA E. coli – strain DRC41, OD650, 48 h, E. coli filamentation inducer project, primary screen (AID 1152); details: higher = more signal, called active from +8 up or from −8 down;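 note: E. coli MC1000 strain DRC41 lacking acrAB efflux pump and sulA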
[12] = probe aLefty1 binding on compound microarray – biochemical, small-molecule microarray, 635/667 nm fluorescence, primary screen (AID 1153); details: higher = more signal;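 note: score merges spot fluorescence with signal-to-noise ratio from the scanned slide images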
[13] = plasmodial surface anion channel blockers, osmotic lysis – cell-based, P. falciparum Indochina, OD700, 1 h, primary screen (AID 1154); details: P. falciparum Indochina infected RBC osmotic lysis, higher = more signal, called active from +8 up or from −8 down
[14] = plasmodial surface anion channel blockers, osmotic lysis – cell-based, P. falciparum Indochina, OD700, 2 h, primary screen (AID 1155);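 note: lysis reports solute entry through the parasite surface anion channel PSAC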; details: P. falciparum Indochina infected erythrocytes, higher = more signal, called active from +8 up or from −8 down
[15] = changes in parasitized red cell lysis, either direction – P. falciparum Indochina, OD700, 3 h, PSAC antagonist project, primary screen (AID 1156); details: P. falciparum-infected erythrocytes, osmotic lysis, higher = more signal, called active from +8 up or from −8 down
[16] = plasmodial surface anion channel blockers, osmotic lysis – cell-based, P. falciparum Indochina, OD700, 18 h, primary screen (AID 1157); details: P. falciparum Indochina infected erythrocytes, osmotic lysis OD700, 18 h; higher = more signal, called active from +8 up or from −8 down
[17] = S6 kinase pathway phospho-S6 level changes – cell-based, A549, cytoblot, luminescence, serum-stimulated, primary screen (AID 1158); details: 5 h, higher = more signal;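 note: serum-stimulated A549 lung adenocarcinoma cells; signal is phosphorylated S6 detected by cytoblot immunostaining with HRP secondary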
[18] = biological target: NADPH oxidase 2 (Homo sapiens) (UniProt P04839); test: compounds shifting NOX2 Amplex Red fluorescence – cell-based, HEK293-NOX2, PMA-stimulated, NOX inhibitor project, primary screen (AID 1159); details: 45 min, higher = more signal, called active from +8 up or from −8 down; note: test concentration not given here
Sequence of NADPH oxidase 2 (Homo sapiens) (P04839 whole entry, looked up): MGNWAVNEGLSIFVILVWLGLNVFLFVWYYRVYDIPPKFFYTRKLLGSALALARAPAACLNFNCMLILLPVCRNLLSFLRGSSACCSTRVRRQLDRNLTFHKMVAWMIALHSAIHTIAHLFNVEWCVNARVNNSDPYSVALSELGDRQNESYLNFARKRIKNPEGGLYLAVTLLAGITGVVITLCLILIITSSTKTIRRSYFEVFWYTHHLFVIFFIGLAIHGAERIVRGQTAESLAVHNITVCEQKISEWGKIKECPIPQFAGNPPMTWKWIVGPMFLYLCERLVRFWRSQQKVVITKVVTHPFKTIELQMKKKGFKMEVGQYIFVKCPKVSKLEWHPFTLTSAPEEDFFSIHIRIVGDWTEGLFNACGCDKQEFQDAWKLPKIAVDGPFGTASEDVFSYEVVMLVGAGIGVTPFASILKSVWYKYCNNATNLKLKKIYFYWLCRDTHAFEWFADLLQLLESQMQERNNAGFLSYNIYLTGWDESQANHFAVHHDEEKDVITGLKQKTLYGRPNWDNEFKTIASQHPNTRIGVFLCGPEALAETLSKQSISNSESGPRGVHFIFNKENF

[19] = biological target: NADPH oxidase 4 (Homo sapiens) (UniProt Q9NPH5); test: compounds shifting NOX4 Amplex Red fluorescence – cell-based, HEK293-NOX4, tetracycline-induced, NOX inhibitor project, primary screen (AID 1160); details: HEK293-NOX4, Amplex Red H2O2 fluorescence, 45 min; higher = more signal, called active from +8 up or from −8 down
Sequence of NADPH oxidase 4 (Homo sapiens) (Q9NPH5 whole entry, looked up): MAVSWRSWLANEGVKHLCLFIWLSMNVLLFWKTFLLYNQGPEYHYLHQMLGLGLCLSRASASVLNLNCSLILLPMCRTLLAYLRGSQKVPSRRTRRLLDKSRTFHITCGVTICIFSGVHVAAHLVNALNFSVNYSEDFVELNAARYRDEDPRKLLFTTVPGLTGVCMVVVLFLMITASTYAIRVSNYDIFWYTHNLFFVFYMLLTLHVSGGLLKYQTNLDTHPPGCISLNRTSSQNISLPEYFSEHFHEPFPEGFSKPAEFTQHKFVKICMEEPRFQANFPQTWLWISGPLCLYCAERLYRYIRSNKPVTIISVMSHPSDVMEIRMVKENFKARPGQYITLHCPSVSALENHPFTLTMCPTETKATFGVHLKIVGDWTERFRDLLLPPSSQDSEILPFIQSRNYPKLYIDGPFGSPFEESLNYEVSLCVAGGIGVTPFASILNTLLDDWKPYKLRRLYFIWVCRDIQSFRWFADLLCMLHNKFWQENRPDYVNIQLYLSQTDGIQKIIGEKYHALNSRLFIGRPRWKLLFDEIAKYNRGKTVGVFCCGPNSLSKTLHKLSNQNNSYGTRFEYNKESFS

[20] = biological target: NADPH oxidase 5 (Homo sapiens) (UniProt Q96PH1); test: compounds shifting NOX5 Amplex Red fluorescence – cell-based, HEK293-NOX5, NOX inhibitor project, primary screen (AID 1161); details: HEK293-NOX5, ionomycin, 45 min, higher = more signal
Sequence of NADPH oxidase 5 (Homo sapiens) (Q96PH1 whole entry, looked up): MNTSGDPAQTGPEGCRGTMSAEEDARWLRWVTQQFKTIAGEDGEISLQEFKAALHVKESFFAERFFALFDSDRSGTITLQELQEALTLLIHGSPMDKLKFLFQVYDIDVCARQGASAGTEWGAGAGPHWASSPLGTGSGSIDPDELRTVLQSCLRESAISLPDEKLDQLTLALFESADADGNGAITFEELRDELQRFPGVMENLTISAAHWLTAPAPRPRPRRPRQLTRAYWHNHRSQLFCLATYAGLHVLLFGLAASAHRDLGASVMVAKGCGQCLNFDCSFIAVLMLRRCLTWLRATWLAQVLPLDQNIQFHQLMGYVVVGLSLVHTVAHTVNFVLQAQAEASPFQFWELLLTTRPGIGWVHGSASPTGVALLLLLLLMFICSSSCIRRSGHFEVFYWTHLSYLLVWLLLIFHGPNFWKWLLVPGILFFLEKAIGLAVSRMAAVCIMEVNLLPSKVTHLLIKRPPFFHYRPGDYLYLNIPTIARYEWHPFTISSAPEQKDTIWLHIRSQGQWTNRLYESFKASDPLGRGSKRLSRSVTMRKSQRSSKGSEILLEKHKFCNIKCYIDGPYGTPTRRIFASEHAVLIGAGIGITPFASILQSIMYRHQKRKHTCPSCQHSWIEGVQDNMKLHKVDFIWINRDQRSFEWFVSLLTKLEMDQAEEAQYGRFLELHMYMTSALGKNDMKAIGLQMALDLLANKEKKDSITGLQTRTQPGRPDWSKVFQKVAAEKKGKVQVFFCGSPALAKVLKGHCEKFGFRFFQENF

CO[C@H]1O[C@H](CO)[C@@H](OC(=O)Nc2ccc(Oc3ccccc3)cc2)[C@H](OC(=O)Nc2ccc3c(c2)OCO3)[C@H]1OC(=O)Nc1ccc2c(c1)OCO2
composite z-score [1]: 0.636
z-score [2]: -1.48 (inactive)
z-score [3]: -0.822 (inactive)
z-score [4]: 1.09 (inactive)
z-score [5]: -0.922 (inactive)
composite z-score [6]: 0.412
composite z-score [7]: 0.443
composite z-score [8]: 0.387
composite z-score [9]: 0.661
composite z-score [10]: 1.41
z-score [11]: 0.97 (inactive)
composite z-score [12]: 0.523
z-score [13]: 7.24 (inactive)
z-score [14]: 0.996 (inactive)
z-score [15]: 0.902 (inactive)
z-score [16]: 0.397 (inactive)
z-score [17]: 1.2
z-score [18]: 0.706 (inactive)
z-score [19]: -1.65 (inactive)
z-score [20]: -0.714

COC(=O)c1c(CC[C@@H](CO)NC(=O)NCCn2cc(C3(O)CCCC3)nn2)oc(C(C)=O)c1C(=O)OC
composite z-score [1]: -0.344
z-score [2]: -0.177 (inactive)
z-score [3]: 0.699 (inactive)
z-score [4]: 0.978 (inactive)
z-score [5]: -0.194 (inactive)
composite z-score [6]: 0.102
composite z-score [7]: -0.203
composite z-score [8]: -0.0395
composite z-score [9]: 0.105
composite z-score [10]: -0.303
z-score [11]: -1.2 (inactive)
composite z-score [12]: -0.403
z-score [13]: 2.06 (inactive)
z-score [14]: 0.474 (inactive)
z-score [15]: 1.29 (inactive)
z-score [16]: 0.533 (inactive)
z-score [17]: -0.359
z-score [18]: -0.278 (inactive)
z-score [19]: 0.233 (inactive)
z-score [20]: -0.666

CCCCCCc1nc(-c2ccc(OC)nc2)cc2c1[Si](C(C)C)(C(C)C)O[C@H]2c1ccccc1
composite z-score [1]: 0.323
z-score [2]: -0.295 (inactive)
z-score [3]: 0.0731 (inactive)
z-score [4]: 0.773 (inactive)
z-score [5]: 0.03 (inactive)
composite z-score [6]: 0.111
composite z-score [7]: 0.136
composite z-score [8]: 0.0114
composite z-score [9]: -0.234
composite z-score [10]: 1.21
z-score [11]: -1.03 (inactive)
composite z-score [12]: -0.0559
z-score [13]: 0.614 (inactive)
z-score [14]: 0.139 (inactive)
z-score [15]: 0.245 (inactive)
z-score [16]: -0.353 (inactive)
z-score [17]: -0.168
z-score [18]: 0.0155 (inactive)
z-score [19]: -0.95 (inactive)
z-score [20]: -1.64

O=C1OCCC/C=C\[C@H]2OC34C=CCN(Cc5ccccc5)C(=O)[C@H]3N(CCCO)C(=O)[C@@H]4C12 (stereo not given in full)
composite z-score [1]: -0.597
z-score [2]: -0.639 (inactive)
z-score [3]: 2.87 (inactive)
z-score [4]: 0.593 (inactive)
z-score [5]: -0.59 (inactive)
composite z-score [6]: -1.1
composite z-score [7]: -0.176
composite z-score [8]: -1.14
composite z-score [9]: -2.13
composite z-score [10]: -0.85
z-score [11]: 0.616 (inactive)
composite z-score [12]: 0.042
z-score [13]: 1.21 (inactive)
z-score [14]: 0.486 (inactive)
z-score [15]: -0.0156 (inactive)
z-score [16]: 0.211 (inactive)
z-score [17]: -0.506
z-score [18]: 1.76 (inactive)
z-score [19]: -1.71 (inactive)
z-score [20]: 2.38

COC(=O)[C@@]1(Cc2ccc(OC)cc2)[C@H]2c3cc(C(=O)N4CCCC4)n(Cc4ccc(O)c(OC)c4)c3C[C@H]2CN1C(=O)c1ccccc1
composite z-score [1]: 1.22
z-score [2]: -1.28 (inactive)
z-score [3]: -0.117 (inactive)
z-score [4]: 0.962 (inactive)
z-score [5]: 0.549 (inactive)
composite z-score [6]: 2.18
composite z-score [7]: 1.21
composite z-score [8]: -0.208
composite z-score [9]: 0.669
composite z-score [10]: -0.466
z-score [11]: -0.703 (inactive)
composite z-score [12]: 0.622
z-score [13]: 5.08 (inactive)
z-score [14]: 0.722 (inactive)
z-score [15]: 1.04 (inactive)
z-score [16]: 0.739 (inactive)
z-score [17]: 0.299
z-score [18]: -2.31 (inactive)
z-score [19]: -4.7 (inactive)
z-score [20]: -4.33

C=CCOC(=O)[C@H]1[C@@H]2C(=O)O[C@@H](c3ccccc3)[C@@H](c3ccccc3)N2[C@@H](c2ccc(OCCOC(=O)[C@H]3C[C@H]4C(=O)N[C@@H](CCCCNC(C)=O)C(=O)N4[C@H]3c3ccc(O)cc3)cc2)[C@]12C(=O)Nc1ccc(I)cc12
composite z-score [1]: 0.413
z-score [2]: -1.48 (inactive)
z-score [3]: 0.399 (inactive)
z-score [4]: 5.04 (inactive)
z-score [5]: 6.74 (inactive)
composite z-score [6]: 0.142
composite z-score [7]: 0.098
composite z-score [8]: 0.807
composite z-score [9]: 1.01
composite z-score [10]: 2.09
z-score [11]: -1.8 (inactive)
composite z-score [12]: 0.204
z-score [13]: -0.858 (inactive)
z-score [14]: 0.461 (inactive)
z-score [15]: 0.675 (inactive)
z-score [16]: -0.214 (inactive)
z-score [17]: -0.635
z-score [18]: 1.36 (inactive)
z-score [19]: 0.823 (inactive)
z-score [20]: 0.935

C=C(COC)/C(=C/C[C@@H](OC(C)=O)c1ccc(OCCO)cc1)c1cnc2ccccc2c1
composite z-score [1]: 0.837
z-score [2]: -2.22 (inactive)
z-score [3]: -0.826 (inactive)
z-score [4]: 3.77 (inactive)
z-score [5]: -0.861 (inactive)
composite z-score [6]: 1.36
composite z-score [7]: -0.0403
composite z-score [8]: -0.148
composite z-score [9]: 0.647
composite z-score [10]: 1.75
z-score [11]: 2.11 (inactive)
composite z-score [12]: 0.127
z-score [13]: 20.2 (active)
z-score [14]: 3.53 (inactive)
z-score [15]: 0.844 (inactive)
z-score [16]: -0.282 (inactive)
z-score [17]: 1.81
z-score [18]: -2.04 (inactive)
z-score [19]: -0.287 (inactive)
z-score [20]: -1.08

O=C1C[C@@](C(=O)NC2CC2)(c2ccc([N+](=O)[O-])cc2)[C@@H](c2ccc(CO)cc2I)N1C1CCCCC1
composite z-score [1]: 0.693
z-score [2]: -3.54 (inactive)
z-score [3]: -0.691 (inactive)
z-score [4]: 0.495 (inactive)
z-score [5]: 0.714 (inactive)
composite z-score [6]: 1.38
composite z-score [7]: 0.0785
composite z-score [8]: 0.207
composite z-score [9]: 0.461
composite z-score [10]: 2.09
z-score [11]: -0.178 (inactive)
composite z-score [12]: -0.034
z-score [13]: 16.5 (active)
z-score [14]: 2.28 (inactive)
z-score [15]: 3.03 (inactive)
z-score [16]: 0.797 (inactive)
z-score [17]: -0.552
z-score [18]: 1.37 (inactive)
z-score [19]: 0.666 (inactive)
z-score [20]: 2.04

CCCC[C@@H]1C[C@H]1[C@@H](NC(=O)c1ccccc1)c1ccc(C(=O)OC)cc1
composite z-score [1]: 0.106
z-score [2]: -0.977 (inactive)
z-score [3]: -0.485 (inactive)
z-score [4]: 0.576 (inactive)
z-score [5]: 0.0003 (inactive)
composite z-score [6]: -0.279
composite z-score [7]: -0.018
composite z-score [8]: -2.83
composite z-score [9]: -0.686
composite z-score [10]: -1.11
z-score [11]: -2.42 (inactive)
composite z-score [12]: 0.357
z-score [13]: 12.2 (active)
z-score [14]: 1.91 (inactive)
z-score [15]: 0.57 (inactive)
z-score [16]: 0.643 (inactive)
z-score [17]: -0.728
z-score [18]: -1.14 (inactive)
z-score [19]: -2.96 (inactive)
z-score [20]: -0.585
